Shown are actives, neighbours in structure and some others; about 7.4% of the full set was active somewhere.
NPC1 prom act = NPC1 promoter activation. Huh7 NPC1 promoter luciferase reporter, 24 h. actives 2.4% (n = 320,000). Potency, µM (doses to about 9.22 µM), inactives show at the top dose activation, usual class: activators; further: % of control where 0% means no effect; nearly all actives have a fitted effect of over 60% in size
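Stably transfected Huh7 (NPC1 promoter→luciferase), 1500 cells/well in Opti-MEM + 10% FBS, 2 h settle, then compound 24 h at 37 °C. Luminescence after 10 min with Amplite reagent.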
p53 reactivator = restores transcriptional activity of mutant p53 | Potency, µM (top dose mostly 92.2 µM), for inactives: at the top dose activity change, positive = activation, hits mostly activators | AID 504706 | H1299 p53-A138V BP100-luciferase reporter, luminescence, 24 h | actives 0.063% (n = 320,000); further: % of control where 0% means no effect; nearly all actives have a fitted effect of over 45% in size
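p53-null H1299 cells stably carrying temperature-sensitive p53-A138V and a BP100-luciferase reporter were pinned with compounds (4-point, 1:5 series) and held 24 hrs at 37 deg C. Luminescence was read 10 min after detection reagent.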
FLuc counter = inhibits or activates purified firefly luciferase, miR-21 counter-screen; purified FLuc, Km substrates, luminescence inhibition; Potency, µM (titrated, usually from 57.5 µM), for the others: top-dose activity change, negative = inhibition, actives largely listed as inhibitors; actives 6.9% (n = 360,000);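 further: plate controls were vehicle for no effect and reference inhibitor for full effect; nearly all actives have a fitted effect of over 55% in size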
Target sequence (P08659 whole entry, looked up): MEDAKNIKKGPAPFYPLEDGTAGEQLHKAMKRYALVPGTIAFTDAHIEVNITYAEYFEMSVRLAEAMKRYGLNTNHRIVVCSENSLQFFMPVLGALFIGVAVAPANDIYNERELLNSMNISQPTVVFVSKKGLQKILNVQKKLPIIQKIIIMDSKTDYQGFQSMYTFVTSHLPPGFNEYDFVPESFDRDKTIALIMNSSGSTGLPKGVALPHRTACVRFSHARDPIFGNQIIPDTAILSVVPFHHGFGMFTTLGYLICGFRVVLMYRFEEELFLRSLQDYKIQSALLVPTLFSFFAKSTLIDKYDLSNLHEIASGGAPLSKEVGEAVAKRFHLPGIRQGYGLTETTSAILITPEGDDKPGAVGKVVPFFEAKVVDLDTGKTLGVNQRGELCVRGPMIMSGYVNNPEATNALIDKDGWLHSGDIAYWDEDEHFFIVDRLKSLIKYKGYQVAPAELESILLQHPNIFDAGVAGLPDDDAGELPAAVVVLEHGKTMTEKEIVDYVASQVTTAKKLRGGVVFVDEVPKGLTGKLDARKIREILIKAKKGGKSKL
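Purified P. pyralis luciferase, 10 nM final, with Km-level 10 uM D-luciferin and 10 uM ATP in 50 mM Tris acetate pH 7.5, 10 mM Mg acetate, 0.01% Tween-20, 0.05% BSA; 6-point qHTS titration about 60 µM downward; luminescence read.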
SMN2 splice up = SMN2 splice variant enhancement. HEK293 SMN2-luciferase splicing reporter, luminescence, 30-36 h. Potency, µM (highest dose often 46.1 µM), for the others: top-dose activity change, positive = activation, hits mostly activators. actives 2.8% (n = 210,000). AID 1458; further: % of control where 0% means no effect; nearly all actives have a fitted effect of over 55% in size
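HEK293 cells carry an SMN2 […]–luciferase reporter in which exon 7 inclusion puts luciferase in frame. Cells were plated 10-12 h before compound addition, then incubated 30-36 h at 37C. ONE-Glo luminescence was read; sodium butyrate at 4.5 mM final served as control.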
Rab9 promoter act = activates the Rab9 promoter; actives 2.8% (n = 320,000); Potency, µM (highest dose often 9.22 µM), for inactives: at the highest dose activation, negative = inhibition, most hits filed as activators; Huh7 Rab9 promoter-luciferase reporter, luminescence, 24 h; further: % of control where 0% means no effect; nearly all actives have a fitted effect of over 60% in size
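Measured in stably transfected Huh7 cells bearing a Rab9 promoter–luciferase construct: 24 h compound treatment at 37 °C, followed by luminescence detection.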
ELG1 genotox = induces genotoxicity in HEK293T cells with luciferase-tagged ELG1 | HEK293T ELG1-luciferase reporter, luminescence, 16 h | Potency, µM (top dose mostly 46 µM), for inactives: at the highest dose activity change, positive = activation, actives largely listed as activators | actives 1.3% (n = 330,000); further: % of control where 0% means no effect; nearly all actives have a fitted effect of over 60% in size
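Step 1: seed 2,000 HEK293T ELG1-luciferase cells per well. Step 2: add compound or DMSO, incubate 16 hr at 37 °C. Step 3: ONE-Glo, 30 min at room temperature, read luminescence.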
Starred values were filed as active, the others as inactive; ? = inconclusive; . = not tested or not shown; [ ] = another dose, or the depositor's remark. The call rests on the fitted dose curve; in most records, active means well fitted curve in the direction sought with a large enough effect; inconclusive means small, poorly fitted or top-dose-only effect, or another doubt; inactive means no such curve, though single readings can be large; an effect the other way counts as inactive or inconclusive. Potency means the concentration at half of the fitted maximal effect.

SMILES	NPC1 prom act	p53 reactivator	FLuc counter	SMN2 splice up	Rab9 promoter act	ELG1 genotox
COc1ccccc1/C=C/C=N/NC(=O)c1cccs1	2.5µM*	9%	11µM*	.	3.2µM*	?
CCC(=O)Oc1ccc(C(=O)Nc2ccc3c(c2)OCO3)cc1	2.2µM*	4%	5.4µM*	16µM*	4.5µM*	?
O=C(CNC(=O)c1cccs1)OCC(=O)c1ccc(Br)cc1	1%	-1%	5%	?	-6%	3%
O=C(COc1ccc(Cl)cc1)Nc1ccc(CN2CCOCC2)cc1	-1%	-4%	.	.	-13%	-1%
Cc1ccc(OC(C)C(=O)N2CCN(CCc3ccccn3)CC2)cc1C (stereo not given)	.	.	4%	.	.	.
COc1cccc(/C=N/Nc2snc(SC)c2C#N)c1	?	14%	4.8µM*	-28%	25%	2%
O=[N+]([O-])c1ccc(-c2nc(-c3ccc(F)cc3)c(-c3ccncc3)[nH]2)cc1	-25%[46.1 µM]	.	.	-18%	-35%[46.1 µM]	.
O=C(N/N=C/c1ccccc1Cl)c1ccc(F)cc1	2.2µM*	16%	2.7µM*	12%	2.5µM*	?
COc1cccc(Cn2cc(C)cc(NC(=O)NCc3ccccc3)c2=O)c1	15%	.	2.1µM*	.	18%	4%
COc1nc(-c2ccccc2)cc(-c2ccc(OC)c(OC)c2)n1	5%	1%	?	20%	8%	-12%
COc1ccc(-c2cc(=O)c3c(O)cc(O)cc3o2)cc1	?	21%	1.9µM*	?	3.2µM*	?
O=C(Nc1ccc(N2CCOCC2)c(Cl)c1)c1ccco1	1.4µM*	21%	9.5µM*	13µM*	3.5µM*	2.6µM*
COc1ccccc1CN1CC(C(=O)N2CCOCC2)CCC1=O (stereo not given)	8%	?	1%	.	3%	6%
COc1ccc2c(c1OC)C(=O)N(c1ccc(OCc3ccccc3)cc1)C2=O	-4%	11%	0%	.	-4%	1%
COc1cc(C=O)ccc1OCCSc1ccc(C)cc1	12%	?	?	14%	8%	16µM*
Cc1cc(-c2nnc(CCC(=O)NCCc3ccccc3F)o2)no1	2%	14%	-4%	.	6%	4%
CC(=O)Nc1ccc(N/C=C/C(=O)c2ccc(Cl)cc2)cc1	?	4%	-13%	.	?	8%
O=C(COC(=O)c1cc(-c2ccccc2)nc2ccccc12)NC1CC1	.	6%	.	.	.	0%
CC(NC(=O)COC(=O)c1cc2ccccc2cc1O)c1ccccc1 (stereo not given)	10%	11%	2%	.	13%	-3%
Cn1nc(C(F)(F)F)c(-c2ccc(Br)cc2)c1NC(=O)c1ccco1	0%	-8%	6%	.	-13%	-6%
N#Cc1ccc(CN2CCC3(CC2)CCN(C(=O)c2csnn2)CC3)cc1	.	.	.	-18%	.	.
CN(Cc1nc(-c2cccs2)no1)CC1COCCO1 (stereo not given)	?	3%	?	.	?	?
CC(C)c1cc(C(=O)NNC(=S)NC2CCCCC2)cs1	4µM*	?	?	.	?	?
CCOc1ccc2c(c1)C(=NNC(=O)c1ccncc1)c1cc(OCC)ccc1-2	-11%	40µM*	?	-69%	-18%	?
COc1cc(C=O)ccc1OCc1cccc(Br)c1	-3%	?	7.6µM*	14µM*	-6%	?
CCCc1nc2ccc(NC(C)=O)cc2c(=O)n1Cc1ccc(Cl)cc1	3.5µM*	16%	?	5%	?	?
Oc1ccc(N2CCN(Cc3c(-c4ccccc4)nc4ccccn34)CC2)cc1	1%	-6%	2%	.	0%	-5%
Cc1nnsc1C(=O)N/N=C/c1c(F)cccc1Cl	2%	-7%	-1%	2%	12%	1%
Cc1ccc2[nH]c(=O)c(CN(Cc3ccccc3)C(=S)NCCCN(C)C)cc2c1	0.32µM*	2%	0.76µM*	.	0.32µM*	0.73µM*

Screens: PubChem, National Center for Advancing Translational Sciences (NCATS)
